About 1,300 (0.68%) of roughly 190,000 compounds were called active. Only a selection was taken, and actives are over-represented in it overall. Values without a mark were called inactive. Rule as the data show it: active = inhibition above about 50%; inactive = the rest.
These compounds were tested against Mannose-6-phosphate isomerase (Homo sapiens) (UniProt P34949) (assay: MPI inhibition at elevated mannose 6-phosphate – biochemical, fluorescence intensity, high mannose 6-phosphate, primary screen (AID 1220)). Conditions: recombinant PMI enzyme, coupled fluorescence intensity; at 20 µM; active compounds read high.
Mannose-6-phosphate isomerase (Homo sapiens), sequence (P34949 whole entry, looked up): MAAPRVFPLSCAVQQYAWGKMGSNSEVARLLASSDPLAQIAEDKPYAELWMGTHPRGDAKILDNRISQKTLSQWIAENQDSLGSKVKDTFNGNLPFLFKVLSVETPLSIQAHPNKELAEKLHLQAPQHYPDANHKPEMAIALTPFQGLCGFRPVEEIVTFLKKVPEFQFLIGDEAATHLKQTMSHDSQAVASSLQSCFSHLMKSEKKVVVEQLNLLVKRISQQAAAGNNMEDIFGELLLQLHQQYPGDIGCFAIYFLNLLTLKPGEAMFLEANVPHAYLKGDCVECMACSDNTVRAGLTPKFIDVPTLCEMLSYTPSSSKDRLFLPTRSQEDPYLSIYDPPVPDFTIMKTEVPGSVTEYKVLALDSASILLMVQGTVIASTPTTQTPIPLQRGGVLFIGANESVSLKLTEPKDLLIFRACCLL
Work on `CC1CCN(CCNC(=O)CN(C)S(=O)(=O)c2cccc3nsnc23)CC1` yielded an inhibition of 0.3%. `CCOc1cc(N2CCOCC2)c(OCC)cc1NC(=O)CSc1cccc[n+]1[O-]` gave an inhibition of 16.7%. In the case of `O=C(Nc1ccccc1Br)c1c(F)cccc1Cl`, the inhibition is reported as -8.7%. `COc1ccc(C2C(C(C)=O)=C(O)C(=O)N2CCCn2ccnc2)cc1` (centres undefined) showed an inhibition of -4%. `COc1ccc(/C=N/Nc2nc(N3CCCC3)nc(N3CCCC3)n2)c(OC)c1OC` showed an inhibition of 4%. Compound `CCOc1cc(N2CCOCC2)c(OCC)cc1NC(=O)c1ccc(OC(C)C)cc1` has an inhibition of 19.1%. `CCCN1C(=O)C(Cc2nc3ccccc3c(=O)n2-c2ccccc2)c2ccccc21` (centres undefined) showed an inhibition of 8.6%. For `C=CCc1cccc(/C=N/c2ncccc2O)c1O`, the inhibition was 34.3%. Work on `CN(C)S(=O)(=O)c1cccc2c1C(=O)c1ccccc1C2=O` yielded an inhibition of 21%. In the case of `Cc1nnc(N/N=C/c2ccco2)n1N`, the inhibition is reported as 56.6% (active). With `COc1ccc(N(C(=O)Cn2nnc3ccccc32)C(C(=O)NC(C)(C)C)c2ccc(OC)c(O)c2)cc1` (centres undefined) the inhibition was -4%. `S=C(Nc1ccc(N2CCOCC2)cc1)Nc1ccc2snnc2c1` was tested, and the inhibition was 41%. `COC(=O)c1ccc2c(c1)N(C)C(=O)CS2` gave an inhibition of 6.4%. `CCCC(=O)Nc1cc(OC)c(NC(=O)NC2CCCCC2)cc1OC` was tested, and the inhibition was 51.8% (active). `O=C1c2ccccc2C(=O)N1CCSc1ncn[nH]1` gave an inhibition of -12%. For `CCCCN1C(=O)C(O)=C(C(C)=O)C1c1ccccc1` (centres undefined), the inhibition was -7.7%. Compound `CC1(C)CC(=O)C2=C(C1)Nc1ccccc1NC2c1cccnc1` (centres undefined) has an inhibition of -11.6%. In the case of `COc1ccc(Nc2n[nH]c(N)c2C(N)=O)cc1`, the inhibition is reported as 1.4%. In the case of `C[C@]12CC[C@@H]3c4cc(O)c(O)cc4CC[C@H]3[C@@H]1CC[C@@H]2O`, the inhibition is reported as 27.9%. With `COc1cc2c(C#N)c(N3CCN(c4ccccc4OC)CC3)nc(N)c2c(N)n1` the inhibition was 54% (active). `COc1cc(Br)c(S(=O)(=O)Nc2c(C)n(C)n(-c3ccccc3)c2=O)cc1OC` was tested, and the inhibition was -1.6%. `c1csc(C2Nc3cccc4cccc(c34)N2)c1` was tested, and the inhibition was 11.7%. With `O=C(Nc1ccccc1)Nc1cccn(Cc2c(F)cccc2Cl)c1=O` the inhibition was 35.6%. `CC1CCCCN1CCNC(=O)Cn1nc(-c2ccccc2)ccc1=O` (centres undefined) gave an inhibition of -4.4%. In the case of `O=C(NCc1ccco1)C1Cc2ccccc2CN1C(=O)c1ccco1` (centres undefined), the inhibition is reported as -0.2%. `Cc1cccc(-c2nnc(SCC#N)n2Cc2ccccc2)c1` showed an inhibition of -0.8%. `COCCNC(=O)C1=NOC(Cn2cc(C#N)c(=O)n(C)c2=O)C1` (centres undefined) showed an inhibition of 5.3%. For `O=C(Cn1c2c(sc1=O)C1c3ccccc3OCC1CS2)Nc1ccc(Cl)cc1` (centres undefined), the inhibition was 8.7%. Compound `CC(=O)N1C(=O)C2(C(C#N)=C(N)Oc3cc(C)oc(=O)c32)c2ccccc21` (centres undefined) has an inhibition of 11%. Work on `COc1cc(C(F)(F)F)nc(-c2ccccn2)n1` yielded an inhibition of 4.9%. In the case of `O=C(/C(=N/N=C/c1ccc(O)c(O)c1)c1ccccc1)c1ccccc1`, the inhibition is reported as 24.9%. For `CC1(C)Oc2ccc(C(=O)N3CCOCC3)cc2N(CC(=O)Nc2ccccc2)C1=O`, the inhibition was 6.6%. Work on `Cc1ccccc1-n1c(SC/C(O)=C(\C#N)c2nc3ccccc3[nH]2)nnc1-c1ccncc1` yielded an inhibition of 20.6%. With `CNC(=S)Nc1ccc2nc(C)c(C)nc2c1` the inhibition was 38%. For `O=C1CN(CC(=O)N2CCOCC2)c2ccccc2O1`, the inhibition was 51.9% (active). `Cn1cc(C2N3CC4(C)CN2CC(C)(C3)C4=O)c2ccccc21` (centres undefined) showed an inhibition of 4.5%. For `Cc1ccc2[nH]c(=O)c(-c3nc4cc(C)ccn4c3NCc3ccco3)cc2c1`, the inhibition was 53.7% (active). With `O=C(Nc1cccc(N=Cc2cc(Br)cc(Br)c2O)c1)c1ccco1` the inhibition was 53.4% (active). `O=C1CCCC2=C1C(c1ccc(O)c(O)c1)c1c(ccc3ncccc13)N2` (centres undefined) was tested, and the inhibition was 52.9% (active). In the case of `O=C(/C=C/c1ccoc1)c1ccccc1O`, the inhibition is reported as 17.9%. `O=C(O)CCN1C(=O)/C(=C\c2ccc(-c3nc4ccccc4s3)o2)SC1=S` was tested, and the inhibition was 7.1%. For `Cc1cc2nn(-c3cccc4ccccc34)nc2cc1NC(=O)c1cccs1`, the inhibition was 15.2%. Work on `COCc1ccc(CN2CCc3c([nH]c4ccccc34)C2C(C)(C)C)o1` (centres undefined) yielded an inhibition of 14.1%. For `CCOC(=O)c1c(C)[nH]c2ccc(O)cc12`, the inhibition was 6%. For `CCOC(=O)C1CCCN(C2CC(=O)N(c3ccc(C)cc3)C2=O)C1` (centres undefined), the inhibition was -2.1%. `COc1ccc([N+](=O)[O-])cc1NC(=O)Nc1cccc(Cl)c1` gave an inhibition of -1.5%. For `Cc1cccc(N2C(=O)CC(N3CCOCC3)C2=O)c1` (centres undefined), the inhibition was -1.5%. Compound `CCn1cc(S(=O)(=O)CC(=O)Nc2ccc(C)cc2)c2ccccc21` has an inhibition of -0.5%. Work on `O=S(=O)(Cc1ccccc1Cl)N1CCCC1` yielded an inhibition of 8.9%. `O=C(CNc1ccc(Br)cc1)NNC1=NCCC1` was tested, and the inhibition was -3.4%. For `COc1ccc2ccccc2c1C(=O)/C=C\c1ccoc1`, the inhibition was 50% (active). In the case of `COCCOc1ccc(C(F)(F)F)cc1N`, the inhibition is reported as 8.3%. In the case of `O=C(/C=C/c1ccco1)c1ccc(O)cc1`, the inhibition is reported as 11.9%. In the case of `CC(=O)Nc1cccc(NC(=O)CSc2ccc3nnc(CCNC(=O)c4ccccc4)n3n2)c1`, the inhibition is reported as 10.1%. For `Nc1ccc2c(C(F)(F)F)cc(C(F)(F)F)nc2n1`, the inhibition was 53.7% (active). In the case of `Cc1ccc(C(=O)/C=C/c2c[nH]c3ccccc23)cc1`, the inhibition is reported as 54.4% (active). `C/C(=N\Nc1ccccn1)c1ccc(C(C)C)cc1` was tested, and the inhibition was 11.6%. `CCN1CCN(c2nc(-c3ccncc3)nc3ccccc23)CC1` was tested, and the inhibition was 6.3%. `CCNC(=S)N(Cc1ccco1)Cc1cc2cc3c(cc2[nH]c1=O)OCCO3` was tested, and the inhibition was 4.6%. `COc1ccc2c([N+](=O)[O-])c(Cl)[nH]c2c1` was tested, and the inhibition was 67.9% (active). `Cc1cccc(C)c1NC(=O)CC1SC2=NCCN2C1=O` (centres undefined) was tested, and the inhibition was 6.8%. `CC(=O)N1CCc2cc(NC(=O)c3ccc(C)cc3)ccc21` was tested, and the inhibition was 3.7%. `CN(C)C(=O)C1(c2ccccc2)CCN(S(=O)(=O)c2ccccc2)CC1` was tested, and the inhibition was 14.9%. Compound `COC(=O)c1ccc(Sc2ccc(C)cc2)c(N)c1` has an inhibition of 9.7%.

Reference: PubChem BioAssay AID1220 (Sanford-Burnham Center for Chemical Genomics, 2008)
